Experimental findings from the supplement of paper PMC10338343 are described below.

± gives the standard deviation.

One assay concerns MILI (PIWIL2) piRISC loaded with L1MC piRNA (26 nt). Description: pre-steady-state target cleavage rate (min^-1); guide: L1MC piRNA 5'p-UAACUAAAUACUAUGCAAGCUGUAGG; MIWI and MILI are mouse PIWI proteins and EfPiwi is from a freshwater sponge; tags in brackets are library labels; higher = faster piRNA-guided slicing of the target. The conditions noted are these: auxiliary factor: 500 nM mouse GTSF1. In outline: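 The pre-steady-state cleavage rate was obtained by Cleave-'n-Seq with a burst-and-steady-state fit. A transcribed, DNA-blocked target RNA library (0.1 nM) was mixed with 1 nM active affinity-purified piRISC carrying one synthetic guide, with or without 500 nM GTSF1 partner protein, in HEPES–potassium acetate buffer at 33 °C for 0–8 or 0–960 min. Uncleaved targets were sequenced and normalised to depth and to weakly complementary targets, with three trials pooled and k3 capped at 0.0001 min^-1.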
For UCCUGCUACAGCUUGCAUAGUUUUUACUUA, the “pre-steady-state target cleavage rate” value was found to be 0.0291 ± 0.0063.

As for UCCUGGAUGUCCUUGCAUAGUAUUAUGUUA, the “pre-steady-state target cleavage rate” value amounted to 0.00972 ± 0.0046.

Regarding UCCUGGAUCAGCUAGCAUAGUAUUUACAAA, the “pre-steady-state target cleavage rate” value came to 0.127 ± 0.023.

For UCCUGGAUCAGCUUGCAAAGUAUUUACAAA, the “pre-steady-state target cleavage rate” value stood at 0.0432 ± 0.012.

With UCCUGGAUGAGCUUGCAUAGUAAUUAGAAA, the “pre-steady-state target cleavage rate” value amounted to 0.00737 ± 0.0053.

For UCCUGGAACAGGUUGCAUAGUAUUUUCAAA, the “pre-steady-state target cleavage rate” value was determined as 0.0435 ± 0.012.

Regarding UCCUGGUACAGCUUGCAAUGUAUUUAGUAA, the “pre-steady-state target cleavage rate” value is 0.0576 ± 0.013.

On to UCCUGGAUCAGCUUGCAUAGUAUUUCAGUUA, for which the “pre-steady-state target cleavage rate” value worked out at 0.162 ± 0.028.

UCCUGGAUGUGCUUGGAUAGUAUUUAGUAA: the “pre-steady-state target cleavage rate” value is 0.117 ± 0.021.

Turning to UCCUCCUACAGCUUGCAUUCUAUUUAGUUA, the “pre-steady-state target cleavage rate” value was found to be 0.0458 ± 0.0096.

As for UCCUGGAUGUCGAUUCAUAGUAUUUAGUUA, the “pre-steady-state target cleavage rate” value turned out to be 0.0157 ± 0.0044.

As for UCCUGGAUGUGCUUGCAUAGUAUUAAGUAA, the “pre-steady-state target cleavage rate” value worked out at 0.015 ± 0.0059.

As for UCCUCCUACAGCUUCCAUACUAUUUAGUUA, the “pre-steady-state target cleavage rate” value worked out at 0.0171 ± 0.0071.

Regarding UCCUGCUACAGCUACCAUAGUAUUUAGAAA, the “pre-steady-state target cleavage rate” value was found to be 0.0677 ± 0.021.

As to UCCUGGAACAGCUUGCAUAGUAUAUACUUA, the “pre-steady-state target cleavage rate” value was 0.0233 ± 0.01.

Regarding UCCUGGAUGUCGAAGCAUAGUAUUUGAGUUA, the “pre-steady-state target cleavage rate” value worked out at 0.0579 ± 0.012.

For UCCUGGAUGAGCUUGCAUAGUAUAUAGAUA, the “pre-steady-state target cleavage rate” value was 0.019 ± 0.0076.

Turning to UCCUGCUACAGCUUGCAUAGAUUUUAGUUA, the “pre-steady-state target cleavage rate” value stood at 0.0475 ± 0.0083.

Take UCCUGGUACAGCUUGCAUAGUAUGUAGUUA: the “pre-steady-state target cleavage rate” value turned out to be 0.03 ± 0.011.

Take UCCUGGAUGACCUUCCAUAGUAUUUAGUUA: the “pre-steady-state target cleavage rate” value was 0.024 ± 0.0096.

Regarding UCCUCCUACAGCUUGCAAUCUAUUUAGUAA, the “pre-steady-state target cleavage rate” value was found to be 0.0401 ± 0.0094.

For UCCUGGAUGAGGUUGCAUACUAUUUAGUUA, the “pre-steady-state target cleavage rate” value was determined as 0.0167 ± 0.006.

Turning to UCCUGGAACAGCUUGCAUUGUAUUUACAAA, the “pre-steady-state target cleavage rate” value was determined as 0.00788 ± 0.0043.

For the sequence UCCUGGAUGAGCUUGGAUAGUAUUAAGUUA, the “pre-steady-state target cleavage rate” value came to 0.0932 ± 0.022.

In the case of UCCUGGAUGUCGUUGCAUAGUAUUUACGUUA, the “pre-steady-state target cleavage rate” value is 0.231 ± 0.064.

Regarding UCCUCCUACAGGAAGCAUAGUAUUUUCAAA, the “pre-steady-state target cleavage rate” value turned out to be 0.0352 ± 0.012.

As to UCCUGGAUCAGCUAGCAUAGUAUUUACUUA, the “pre-steady-state target cleavage rate” value was 0.134 ± 0.018.

Regarding UCCUGGAUGUCGUUGCAUAGUAUUUCGUUA, the “pre-steady-state target cleavage rate” value stood at 0.0162 ± 0.0076.

For the sequence UCCUGCUACAGGUUGCAUAGUAUUUACUUA, the “pre-steady-state target cleavage rate” value was found to be 0.0231 ± 0.011.

Consider UCCUGGAUGACCUUGCAUAGUAAUUAGUUA, for which the “pre-steady-state target cleavage rate” value is 0.131 ± 0.027.

Regarding UCCUGGAUGUCCUUGCUUAGUAUUUAGUAA, the “pre-steady-state target cleavage rate” value is 0.0426 ± 0.013.

Turning to UCCUGGAUGUGCUUGCAUAGAAUAUAGUUA, the “pre-steady-state target cleavage rate” value amounted to 0.00814 ± 0.0043.

UCCUGGAUGUGCUUCGAUAGUAUUUAGUUA: the “pre-steady-state target cleavage rate” value is 0.0415 ± 0.0078.

Regarding UCCUGGAACAGCUUGCAUAGUAAUUUCAAA, the “pre-steady-state target cleavage rate” value was found to be 0.0786 ± 0.026.

Staying with this assay, now noted: auxiliary factor: none (no GTSF1).
In the case of UCCUGGAUGUCGAACCAUAGUAUUAUGUUA, the “pre-steady-state target cleavage rate” value was under 0.0001.

As to UCCUGGAUGUCGAACGUAUCUAUAAAGUUA, the “pre-steady-state target cleavage rate” value was under 0.0001.

Consider UCCUGGAUGUCGAAGCAUAGAAUUUAGUAA, for which the “pre-steady-state target cleavage rate” value is under 0.0001.

With UCCUGGAUGUCGUUGCAUAGUUAAUAGUUA, the “pre-steady-state target cleavage rate” value amounted to 0.00434 ± 0.0022.

UCCUGGAUGUCGAACGAAUCUAUUUAGUUA: the “pre-steady-state target cleavage rate” value was under 0.0001.

In the case of UCCUGGAUGUCGAACCAUAGUAAUUUGUUA, the “pre-steady-state target cleavage rate” value is under 0.0001.
